Laboratory results: paper PMC7819943, “Rice protein-binding microarrays: a tool to detect cis-acting elements near promoter regions in rice”
The full ranking holds about 68,000 sequences; the median of “fluorescence intensity (a.u.)” is about 9,100, and the highest 2% start at about 16,000. The list comes from a sample in which the highest values are over-represented; it also holds similar and randomly drawn sequences.

The sequences below were run against OsWRKY34 (Oryza sativa, UniProt Q0JBA9 1-250) (assay: protein-binding microarray (RPBM); PBS, 2% BSA, 51.3 ng/ul salmon testes DNA, 50 uM zinc acetate, 200 nM TF, 25 C, 1 h; high values mean tight binding). Settings: protein: recombinant; tags: N-terminal polyhistidine and DsRed monomer fusion (pET32a); label: CyDye5-dUTP incorporated in the synthesized complementary strand; 3' TTTTT single-stranded linker to array surface; dsDNA, one strand shown.
Chain of OsWRKY34 (Q0JBA9 entry or part of it): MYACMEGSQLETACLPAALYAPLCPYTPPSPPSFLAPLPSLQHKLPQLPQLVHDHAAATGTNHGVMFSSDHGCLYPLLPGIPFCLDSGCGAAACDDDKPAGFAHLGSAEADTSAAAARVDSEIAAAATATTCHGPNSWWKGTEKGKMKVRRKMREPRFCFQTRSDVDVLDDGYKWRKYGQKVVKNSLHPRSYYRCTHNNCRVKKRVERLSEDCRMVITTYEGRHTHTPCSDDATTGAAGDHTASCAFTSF
Summary of the method: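 Using Ni–NTA, transcription factors fused N-terminally to polyhistidine and DsRed were purified after expression in E. coli BL21-CodonPlus. These were incubated at 200 nM with a blocked, double-stranded custom Agilent array for 1 h at 25 °C in a buffer containing 50 µM zinc acetate, and the array was washed. The binding signal is per-feature fluorescence intensity (arbitrary units) on an Axon 4000B scanner.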
For “TTTTCTTCTTTCTTTCTCTCTGTCTTGTTCAATTTTTTCTCGGAGTCACCTAGTGCAG”, the binding signal was 11800 fluorescence intensity (a.u.). “GCAGTCGGTTCGCGTTTGTTTTTTTTCTTTCTTTCTTTTTCGGAGTCACCTAGTGCAG” was tested, and the binding signal was 18400 fluorescence intensity (a.u.). For “AGGAGGCGGGGCGGGGCGGCGGCGGCGGCGGCGGCGCCCGCGGAGTCACCTAGTGCAG”, the binding signal was 11500 fluorescence intensity (a.u.). “GAAAGATGATTTGGCAAGTAAATAAATAAGAAAAGAGAAGCGGAGTCACCTAGTGCAG” was tested, and the binding signal was 62600 fluorescence intensity (a.u.). In the case of “TAACTGCGTTGACATGTCGCCTTGCTATACTCACATTCTTCGGAGTCACCTAGTGCAG”, the binding signal is reported as 9470 fluorescence intensity (a.u.). In the case of “CGTGTTCTTGCCTGCGTATATACGGTGTACGTACACACGTCGGAGTCACCTAGTGCAG”, the binding signal is reported as 8870 fluorescence intensity (a.u.). For “TCCTCTTGCAAAAAAAACACACACACACACGCACACAACTCGGAGTCACCTAGTGCAG”, the binding signal was 10200 fluorescence intensity (a.u.). “GGGCCTATAACTGTAGTTCCATCACGTCTCTCTGTACGTTCGGAGTCACCTAGTGCAG” was tested, and the binding signal was 8820 fluorescence intensity (a.u.). For “AAGGGTTATCGACCTACGCCTGCTGGCCCTTTTCGGCTTTCGGAGTCACCTAGTGCAG”, the binding signal was 9300 fluorescence intensity (a.u.). With “GTGGGATTAGGATTGGAAAATGAATGAAGGGTTAGAATTACGGAGTCACCTAGTGCAG” the binding signal was 8560 fluorescence intensity (a.u.). “GGGCGTGGTGGTGGTGGTGGTGGTTATACGGTTTTCGGTTCGGAGTCACCTAGTGCAG” was tested, and the binding signal was 25900 fluorescence intensity (a.u.). For “TTTGGGGTTCAGCGGGCATTTGTTTTGATTGTTTCTTATTCGGAGTCACCTAGTGCAG”, the binding signal was 23400 fluorescence intensity (a.u.). In the case of “GGTAAAACATGTTGGATTTTATTTTGGTGGGATGTGCAATCGGAGTCACCTAGTGCAG”, the binding signal is reported as 9620 fluorescence intensity (a.u.). In the case of “ACATCCATCCACTCAACCCATTCTACCGTATTAAGCCAATCGGAGTCACCTAGTGCAG”, the binding signal is reported as 8192 fluorescence intensity (a.u.). For “ATTCCGTTAGCATTTGTCCTGCCATGGCCTATTCTGCCAGCGGAGTCACCTAGTGCAG”, the binding signal was 10400 fluorescence intensity (a.u.). In the case of “CTCCCTCCGTTTCGAAATGTTTGACGCCGTTGACTTTTTACGGAGTCACCTAGTGCAG”, the binding signal is reported as 15900 fluorescence intensity (a.u.). In the case of “CTCCTCGCCTTCTTCTCCATCTCCATCTCGCATCTTCTCTCGGAGTCACCTAGTGCAG”, the binding signal is reported as 11400 fluorescence intensity (a.u.). In the case of “AACCTCTACTGCTCCATATATTTTCTTTCTGTCAGCCCATCGGAGTCACCTAGTGCAG”, the binding signal is reported as 11200 fluorescence intensity (a.u.). For “ATCCCCACCGTTGACCGAAGTTGACCTCCAAGAATCCTGACGGAGTCACCTAGTGCAG”, the binding signal was 13800 fluorescence intensity (a.u.). In the case of “TTCACCACCACCGCCACGGCCTCTGCCTCTCGCTCTCTCTCGGAGTCACCTAGTGCAG”, the binding signal is reported as 10200 fluorescence intensity (a.u.). In the case of “ACAATGGCACGGTCTACAAAATATATTTTTGACCTTATTTCGGAGTCACCTAGTGCAG”, the binding signal is reported as 8440 fluorescence intensity (a.u.). In the case of “TATTTGACGCCGTTGATTTTTTTAAATATGTTTGACCGTTCGGAGTCACCTAGTGCAG”, the binding signal is reported as 11000 fluorescence intensity (a.u.). For “TATTCTGTTGTATTATGATATTATATATATTTTTCTTCGACGGAGTCACCTAGTGCAG”, the binding signal was 8980 fluorescence intensity (a.u.). For “GGGTTGGGTGGGTGCTGTAATATGGGGAGATACTGACTACCGGAGTCACCTAGTGCAG”, the binding signal was 19200 fluorescence intensity (a.u.). With “TACTGCAACTCTGCAAGCACATTGATCAATCGATCAATCCCGGAGTCACCTAGTGCAG” the binding signal was 8450 fluorescence intensity (a.u.). With “ATACTCCCTCCGTTTCAAAATGTTTGACACCGTTGACTTTCGGAGTCACCTAGTGCAG” the binding signal was 12500 fluorescence intensity (a.u.). For “TCTTGGTTACATGGTGGTTGGTGTTTCATTCTCTTGTTTTCGGAGTCACCTAGTGCAG”, the binding signal was 10000 fluorescence intensity (a.u.). For “GTCCAGATACTAAGGTGTATGGTATTATCGGAAAACCTGTCGGAGTCACCTAGTGCAG”, the binding signal was 24300 fluorescence intensity (a.u.). With “GTTTACTCCAAGATTCACATTTGACTTTCTTATGCCATAGCGGAGTCACCTAGTGCAG” the binding signal was 9170 fluorescence intensity (a.u.). “CACTAATTGATCAATTGCACAACAAATTGCTTGAATAACGCGGAGTCACCTAGTGCAG” was tested, and the binding signal was 65500 fluorescence intensity (a.u.). With “GACGCGGCGCAGTGCAACCAACAAACCGGGGCGGGCGGGGCGGAGTCACCTAGTGCAG” the binding signal was 11800 fluorescence intensity (a.u.). In the case of “ACTATTGACTTTTTTTCTATGTTAGACCATTCATTTTATTCGGAGTCACCTAGTGCAG”, the binding signal is reported as 12300 fluorescence intensity (a.u.). “GTTAGGGTTTTTTTTATTTTTCGATTTTTTTTGTGTTTTTCGGAGTCACCTAGTGCAG” was tested, and the binding signal was 12000 fluorescence intensity (a.u.). “AGATGCCTCGTGCTAGGTTTGATTGGTTGGTTGGTTGGTACGGAGTCACCTAGTGCAG” was tested, and the binding signal was 19400 fluorescence intensity (a.u.). “GGGAGAGGTGGAGACCAGGAGGTGGGGTGGCGGAGGTCATCGGAGTCACCTAGTGCAG” was tested, and the binding signal was 14300 fluorescence intensity (a.u.). For “GCCTCCATCCACCTCGCCCATCCCTACACTCTACTACTCCCGGAGTCACCTAGTGCAG”, the binding signal was 8670 fluorescence intensity (a.u.). In the case of “AATCTGTGGCGATAACCTGTATGCTCACACACTTGCCTCTCGGAGTCACCTAGTGCAG”, the binding signal is reported as 8610 fluorescence intensity (a.u.). “CCCACCTCCACCTCCGCCGGCCGGTACGTTTATCCACTGACGGAGTCACCTAGTGCAG” was tested, and the binding signal was 9030 fluorescence intensity (a.u.). For “ACTCCATATCGCTTCGCGATTTTTTGTTGACCAAATCAATCGGAGTCACCTAGTGCAG”, the binding signal was 9610 fluorescence intensity (a.u.). For “CGTTCTCTGTCTGTCCCGCACTCCCGCCTTTTGCCAAAGCCGGAGTCACCTAGTGCAG”, the binding signal was 9610 fluorescence intensity (a.u.). With “GGCCTCACTATCGTCGACTCCTCCACTCCGGGGACTGCCGCGGAGTCACCTAGTGCAG” the binding signal was 10000 fluorescence intensity (a.u.). With “TTCGTTAAATTATTTTTCTTTTTCGTTTTTTTTTTTTGTTCGGAGTCACCTAGTGCAG” the binding signal was 8930 fluorescence intensity (a.u.). For “ATATATATATATATATATATATTTTGTCTTGAGTGGTTTGCGGAGTCACCTAGTGCAG”, the binding signal was 11700 fluorescence intensity (a.u.). With “TGACTTTTTAGCATATGTTTGACCGCTCGTCTTATTCAAACGGAGTCACCTAGTGCAG” the binding signal was 8220 fluorescence intensity (a.u.). “TCCCTCCGTTTTTTAATAGATGATGCCGTTGACTTTTTCTCGGAGTCACCTAGTGCAG” was tested, and the binding signal was 19300 fluorescence intensity (a.u.).
